The results in this text go back to PubChem BioAssay AID1347145 (National Center for Advancing Translational Sciences (NCATS), 2019).

The structures appear in SMILES notation. Records with an inconclusive call do not appear. Where a call stands in place of a potency, no number is given. Calls of active or inactive are those of the source. The call rests on the fitted dose curve; in most records, active means well fitted inhibition curve with a large enough effect; inconclusive means small, poorly fitted or top-dose-only effect; inactive means no such curve, though single readings can be large or run the other way.

N-terminal Xaa-Pro-Lys N-methyltransferase 1 (Homo sapiens), sequence (Q9BV86 whole entry, looked up): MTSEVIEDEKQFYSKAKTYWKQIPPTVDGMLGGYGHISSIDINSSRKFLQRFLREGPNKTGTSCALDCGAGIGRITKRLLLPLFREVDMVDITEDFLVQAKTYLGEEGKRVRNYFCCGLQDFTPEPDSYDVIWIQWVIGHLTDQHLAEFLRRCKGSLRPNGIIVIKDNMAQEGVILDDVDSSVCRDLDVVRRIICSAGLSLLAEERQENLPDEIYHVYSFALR

For this assay, the target named is N-terminal Xaa-Pro-Lys N-methyltransferase 1 (Homo sapiens) (UniProt Q9BV86). Nature of the assay: qHTS Assay for Inhibitors of N-terminal methyltransferase 1 (NTMT1): MTaseGlo Assay Confirmatory Screen, Round 1. The settings on record: Recombinant NTMT1, MTase-Glo SAH luminescence; series mostly up to 57.1 µM. In a few lines:
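Luminescence from MTase-Glo conversion of SAH to ATP measured activity after a 30 min RT reaction with 1 µM SPKRIA substrate, 100 µM SAM and 125 nM enzyme. Normalization used no-enzyme and DMSO controls, followed by Hill fitting.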
On to `COc1cc2c(NC3CCN(C)CC3)nc(N3CCCN(C)CC3)nc2cc1OCCCN(C)C`, for which the Potency entry was “inactive”.

On to `COc1cc2nc(Nc3ccccc3)nc(NC3CC3)c2cc1OC`, for which the Potency entry is “inactive”.

For the compound `Nc1nc2c(ncn2[C@@H]2O[C@H](CO)[C@@H](O)[C@H]2O)c(=O)[nH]1`, the Potency entry was “inactive”.

Take `CCCN(C)CCCOc1cc2nc(N3CCCN(C)CC3)nc(NC3CCN(C)CC3)c2cc1OC`: the Potency result was “inactive”.

As for `Nc1ncnc2c1nc(Br)n2C1OC(CO)C(O)C1O` (configuration not stated), the Potency entry was “inactive”.

As for `Nc1nc(=S)c2ncn([C@@H]3O[C@H](CO)[C@@H](O)[C@H]3O)c2[nH]1`, the Potency entry was “inactive”.

For the compound `OCC1OC(n2cnc3c(NO)ncnc32)C(O)C1O` (configuration not stated), the Potency result is “inactive”.

For the compound `Nc1ncnc2c1ncn2[C@@H]1O[C@H](CO)C(O)[C@H]1O` (some centres not stated), the Potency entry was “inactive”.

For the compound `COc1cc2c(NC3CCN(C)CC3)nc(N3CCCN(C)CC3)nc2cc1OCCCCCN(C)C`, the Potency entry is “inactive”.

As for `CCN(CC)c1nc(NC2CCN(C)CC2)c2cc(OC)c(OC)cc2n1`, the Potency result was “inactive”.

As to `COc1cc2c(NC3CCN(C(C)C)CC3)nc(N3CCCN(C(C)C)CC3)nc2cc1OCCCN1CCCCC1`, the Potency entry was “inactive”.

`COc1cc2nc(N3CCCN(C)CC3)nc(NC3CC3)c2cc1OC`: the Potency result is “inactive”.

On to `COc1cc2nc(N3CC[C@H](N(C)C)C3)nc(NC3CC3)c2cc1OC`, for which the Potency entry is “inactive”.

Consider `Nc1ncnc2c1ncn2[C@@H]1O[C@H](COP(=O)(O)OP(=O)(O)CP(=O)(O)O)[C@@H](O)[C@H]1O`, for which the Potency result is “inactive”.

With `CCCCC#Cc1nc(NC)c2ncn([C@@H]3O[C@H](CO)[C@@H](O)C3O)c2n1` (some centres not stated), the Potency result is “inactive”.

Consider `CNc1nc2c(N)ncnc2n1[C@@H]1O[C@@H]2COP(=O)(O)O[C@H]2[C@H]1O`, for which the Potency entry was “inactive”.

For `Nc1ncnc2c1ncn2C1O[C@H](COP(=O)(O)O)[C@@H](O)[C@H]1O` (some centres not stated), the Potency result is “inactive”.

Turning to `COc1cc2c(NC3CCN(C(C)C)CC3)nc(N3CCCN(C)CC3)nc2cc1OCCCN(C)C`, the Potency result was “inactive”.

As for `COc1cc2nc(N3CCOCC3)nc(NC3CC3)c2cc1OC`, the Potency entry was “inactive”.

As for `N#Cc1ccc(COC[C@H]2O[C@@H](n3c(NCc4ccc(Cl)c(Cl)c4)nc4c(N)ncnc43)[C@@H](O)[C@@H]2O)cc1`, the Potency entry was “inactive”.

For `CNc1ncnc2c1ncn2[C@@H]1O[C@H](CO)[C@@H](O)[C@@H]1O`, the Potency result is “inactive”.

In the case of `CCCc1cc(C)[nH]c(=O)c1CNC(=O)c1cc(-c2ccc(N3CCN(C(C)C)CC3)nc2)cc2c1cnn2C(C)C`, the Potency result was “inactive”.

With `COc1cc2nc(N(C)C)nc(NC3CC3)c2cc1OC`, the Potency entry is “inactive”.

Consider `COc1cc2c(NC3CCN(C)CC3)nc(N3CCCN(C)CC3)nc2cc1OCC1CCNCC1`, for which the Potency result is “inactive”.

As to `CNc1nc(N2CCCN(C)CC2)nc2cc(OC)c(OC)cc12`, the Potency result was “inactive”.

As to `COc1cc2c(NC3CCN(C)CC3)nc(N3CCCCC3)nc2cc1OCCOCCN(C)C`, the Potency result was “inactive”.

For the compound `COC1C(CO)OC(n2cnc3c(=O)[nH]cnc32)C1O` (configuration not stated), the Potency result was “inactive”.

As to `COc1cc2nc(N3CC[C@@H](N(C)C)C3)nc(NC3CC3)c2cc1OC`, the Potency result was “inactive”.

Turning to `COc1cc2nc(N3CCN(C)CC3)nc(N3CCN(C(C)=O)CC3)c2cc1OC`, the Potency result is “inactive”.

On to `Nc1ncnc2c1ncn2[C@@H]1O[C@H](C(=O)NC2CC2)[C@@H](O)[C@H]1O`, for which the Potency entry is “inactive”.

For the compound `O=C(Nc1ncnc2c1ncn2[C@@H]1O[C@@H]2COP(=O)(O)O[C@H]2[C@H]1O)c1ccccc1`, the Potency result is “inactive”.

On to `COc1cc2c(NC3CCN(C(C)C)CC3)nc(N3CCCN(C)CC3)nc2cc1OCCOCCN1CCCC1`, for which the Potency entry was “inactive”.

Regarding `COc1cc2nc(N3CCN(C)CC3)nc(NCCN(C)C)c2cc1OC`, the Potency entry is “inactive”.

Take `CCCC(=O)Nc1ncnc2c1ncn2[C@@H]1O[C@@H]2COP(=O)(O)O[C@H]2[C@H]1OC(=O)CCC`: the Potency result was “inactive”.

On to `COc1cc2nc(N3CCN(C)CC3)nc(NC3CCN(C)CC3)c2cc1OC`, for which the Potency result was “inactive”.

As for `Nc1nc(Cl)nc2c1ncn2[C@@H]1O[C@H](CO)C(O)[C@H]1O` (some centres not stated), the Potency entry is “inactive”.

As to `Nc1ncnc2c1nc(Cl)n2[C@@H]1O[C@H](CO)[C@@H](O)[C@@H]1O`, the Potency result was “inactive”.
